Laboratory results reported in PubChem BioAssay.
Activity calls are given as the source filed them.

How the values were obtained:
[1] = compound effects on lung adenocarcinoma cell viability – A549, calcein-AM fluorescence, 48 h, basal, profiling panel (AID 1162); details: higher = more signal
[2] = compound effects on differentiated 3T3-L1 adipocyte viability – cell-based, 3T3-L1 adipocytes, calcein-AM fluorescence, 48 h, basal, profiling panel (AID 1163); details: 3T3-L1 adipocytes viability, higher = more signal
[3] = compound effects on hepatocellular carcinoma cell viability – HepG2, calcein-AM fluorescence, 48 h, basal, profiling panel (AID 1164); details: higher = more signal
[4] = compound effects on multiple myeloma cell viability – MM1S, calcein-AM fluorescence, 48 h, basal, profiling panel (AID 1165); details: higher = more signal;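 also: viability of MM1S multiple myeloma cells under basal unstimulated conditions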
[5] = calcein-AM signal in unstimulated myeloma cells – cell-based, calcein-AM fluorescence, 48 h, PK04 Diversity Set, profiling panel (AID 1166); details: RPMI8226 myeloma viability, higher = more signal;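 also: cells grown under basal conditions without added stimulus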
[6] = JC-1 mitochondrial signal, unstimulated HepG2 cells – cell-based, JC-1 fluorescence, 24 h, 100 nL compound, profiling panel (AID 1167); details: HepG2 mitochondrial potential, higher = more signal
[7] = JC-1 mitochondrial signal, unstimulated adipocytes – cell-based, JC-1 fluorescence, 3T3-L1 adipocytes, 24 h, 100 nL compound, profiling panel (AID 1168); details: JC-1 mitochondrial fluorescence, higher = more signal, called active from +8 up or from −8 down
[8] = JC-1 mitochondrial signal, unstimulated myeloma cells – cell-based, JC-1 fluorescence, RPMI8226, 24 h, 100 nL compound, profiling panel (AID 1169); details: JC-1 mitochondrial potential fluorescence, higher = more signal
[9] = JC-1 mitochondrial signal, unstimulated MM1S myeloma – cell-based, JC-1 fluorescence, 24 h, 100 nL compound, profiling panel (AID 1170); details: MM1S mitochondrial potential, higher = more signal
[10] = resazurin metabolic signal in A549 cells – cell-based, resazurin fluorescence, 24 h, PK04 Diversity Set, profiling panel (AID 1171); details: A549 viability, higher = more signal, called active from +8 up or from −8 down
Also: test concentration not given here.

Row | Structure (SMILES) | z-score [1] | z-score [2] | z-score [3] | z-score [4] | z-score [5] | z-score [6] | z-score [7] | z-score [8] | z-score [9] | z-score [10]
1 | COc1ccc([Si](C)(C)[C@H]2[C@H](CC(=O)N(CCO)Cc3ccccc3)O[C@@]3(C(=O)N(c4ccccc4)c4ccccc43)[C@@H]2C)cc1 | -3.41 | -1.38 | -4.61 | -2.69 | -4.38 | -2.35 | 0.938 (inactive) | -1.11 | -2.27 | -3.43 (inactive)
2 | COC(=O)C(CC#Cc1ccc2c(c1)[C@]1(C(=O)N2)[C@H](C(=O)NC[C@H](O)c2ccccc2)[C@H]2C(=O)O[C@H](c3ccccc3)[C@H](c3ccccc3)N2[C@@H]1c1ccc(O)cc1)C(=O)OC | -0.244 | -1.56 | -0.0776 | -1.46 | -1.97 | -2.14 | -1.75 (inactive) | -0.933 | -0.492 | 0.489 (inactive)
3 | C=CCN1C(=O)[C@]2(O[C@H](CCO)[C@@H]([Si](C)(C)c3ccc(OC)cc3)[C@@H]2C)c2cc(N3C(=O)c4ccccc4Oc4ccccc43)ccc21 | -3.65 | 0.139 | -4.64 | -2.73 | -4.35 | -2.08 | -0.599 (inactive) | -1.04 | -2.15 | -5.48 (inactive)
4 | C=C(CCCC)C(=O)CC[C@H](OC(=O)c1ccccc1-c1ccccc1C(=O)O)c1cccc(OCCO)c1 | -0.186 | 0.415 | -0.73 | -3.37 | -2.88 | -0.789 | 0.379 (inactive) | -0.451 | -0.507 | -0.611 (inactive)
5 | COC(=O)[C@H](Cc1ccccc1)N1CC(C)(OC)O[C@@H](Cc2ccccc2)[C@H]1/C=C/C1CC1 (stereo not given in full) | -0.572 | -0.317 | 0.299 | 0.391 | -0.304 | 0.208 | -0.394 (inactive) | 0.28 | -0.521 | 0.379 (inactive)
6 | CCOC(=O)C[C@H]1[C@H](OC(=O)c2ccc(-c3ccccc3)cc2)[C@@H](NC(=O)c2ccc(-c3ccccc3)cc2)c2cc(OCCCO)ccc2N1C(=O)c1ccccc1 | -0.555 | -0.132 | -0.134 | 0.125 | -0.473 | 0.642 | -0.45 (inactive) | 0.812 | 0.0869 | -0.769 (inactive)
7 | CCCNC(=O)[C@@]1(Sc2ccc(C)cc2)CC(=O)N(Cc2cc(C(F)(F)F)cc(C(F)(F)F)c2)[C@@H]1c1ccc(CO)cc1 | -0.259 | 1.2 | -0.609 | -0.254 | -0.312 | -0.537 | 0.196 (inactive) | 0.293 | -0.765 | 0.149 (inactive)
8 | CN1C(=O)C2C=CC(C(O)c3cccs3)N(N(c3ccccc3)c3ccccc3)C2C1=O (stereo not given) | -0.404 | -1.97 | 0.44 | 0.442 | 0.398 | 0.27 | -1.02 (inactive) | -0.24 | -0.694 | -0.659 (inactive)
9 | O=C1NC(=O)C2C1C=CC(C(O)C1CCCCC1)N2Nc1ccccn1 (stereo not given) | -1.05 | -0.608 | -0.484 | -0.0776 | -0.76 | -1.45 | -0.894 (inactive) | -0.573 | -0.9 | -0.606 (inactive)
10 | C=CCNC(=O)[C@@H]1[C@H]2C(=O)O[C@H](c3ccccc3)[C@H](c3ccccc3)N2[C@H](c2ccc(OCCO)cc2)[C@@]12C(=O)N(C(=O)OCCOC)c1ccccc12 | -0.514 | 0.484 | 0.332 | 0.374 | -0.562 | 2.15 | 0.89 (inactive) | -1.05 | 0.332 | -0.0659 (inactive)
11 | O=C1OCCC/C=C\[C@H]2OC34C=CCN(Cc5ccccc5)C(=O)[C@H]3N(CCO)C(=O)[C@@H]4C12 (stereo not given in full) | 0.457 | -0.728 | 1.21 | 1.64 | 0.998 | 1.03 | 0.857 (inactive) | -0.0351 | -0.27 | 0.263 (inactive)
12 | COC(=O)[C@@]1(Cc2ccc(F)cc2)[C@H]2c3cc(C(=O)N(C)C)n(Cc4ccc(C(F)(F)F)nc4)c3C[C@H]2CN1C(=O)c1ccccc1 | -0.509 | -0.602 | 0.158 | -0.201 | -1.36 | 1.79 | -0.602 (inactive) | -0.135 | -1.48 | -0.695 (inactive)
13 | [N-]=[N+]=Nc1ccccc1C[C@@]1(C(=O)NCc2ccccc2)N=C(c2ccc(OCCCO)cc2)O[C@@H]1c1ccccc1 | -1.36 | 0.902 | -1.78 | -2.51 | -3.76 | 1.45 | -0.739 (inactive) | -1.3 | -0.738 | 0.808 (inactive)
14 | COCCOC(=O)N1C(=O)[C@@]2(c3ccccc31)[C@H](C(=O)Nc1nc3ccccc3s1)[C@H]1C(=O)O[C@H](c3ccccc3)[C@H](c3ccccc3)N1[C@@H]2c1ccccc1OCCO | -0.905 | 0.679 | -0.899 | -0.975 | -1.48 | -2.27 | 2.21 (inactive) | -0.796 | -0.61 | 0.101 (inactive)
15 | C=CC[C@@]1(C(=O)NCCCOC)N=C(c2ccc(OCCCO)cc2)O[C@@H]1c1ccccc1CN=[N+]=[N-] | -0.287 | 0.532 | 0.569 | -0.459 | -0.885 | 2.5 | 0.738 (inactive) | -0.728 | 0.0149 | 0.41 (inactive)
